AmpC inh detg = blocks E. coli AmpC beta-lactamase in detergent assay; P00811; AmpC hydrolysis of nitrocefin, absorbance 480 nm, 0.01% Triton; Potency, µM (doses to about 114 µM), without a hit: at the highest dose activity change, negative = inhibition, actives largely listed as inhibitors; 370,000 compounds, 0.041% hits; AID 485294;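 also: 0% = no-compound wells and -100% = no-enzyme wells; nearly all actives have a fitted effect of over 25% in size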
Target sequence (P00811 whole entry, looked up): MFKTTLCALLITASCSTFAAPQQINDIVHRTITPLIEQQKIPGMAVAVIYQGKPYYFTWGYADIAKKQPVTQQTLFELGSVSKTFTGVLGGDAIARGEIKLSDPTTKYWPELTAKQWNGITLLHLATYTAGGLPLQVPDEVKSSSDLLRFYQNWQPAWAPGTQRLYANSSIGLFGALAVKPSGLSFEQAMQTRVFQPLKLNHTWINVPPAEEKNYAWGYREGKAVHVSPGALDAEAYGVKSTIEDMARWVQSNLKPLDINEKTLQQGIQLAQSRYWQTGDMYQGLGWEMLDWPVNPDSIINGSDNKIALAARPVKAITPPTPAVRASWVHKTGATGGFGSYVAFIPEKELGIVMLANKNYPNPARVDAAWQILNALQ
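20 mM phosphate pH 7.0 + 0.01% (detergent screen) or 0.0001% Triton X-100; 5.3 nM AmpC reagent; cpd preinc 15 min RT; nitrocefin (800 uM stock) to start; A480 q20 s × 4 min; Activity was normalised to no-enzyme and no-compound control wells.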
Sm TGR inh = blocks Schistosoma mansoni thioredoxin glutathione reductase; purified TGR, DTNB reduction, TNB absorbance 405 nm; Potency, µM (series often up to 114 µM), for inactives: at the top dose activity change, negative = inhibition, usual class: inhibitors; 360,000 compounds, 3% hits; also: nearly all actives have a fitted effect of over 60% in size
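First, TGR (20 nM dispensed) and NADPH were mixed with compound. Second, a 15 min room-temperature incubation followed. Third, further NADPH and then DTNB were added to start the reaction. Finally, TNB absorbance was monitored kinetically.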
AMA1 RON2 block = inhibitors of Plasmodium falciparum AMA1-RON2 interaction. AlphaScreen AMA1-biotinylated RON2 peptide binding. Potency, µM (doses to about 58.2 µM), without a hit: at the top dose activity change, negative = inhibition, hits mostly inhibitors. AID 720542. 360,000 compounds, 0.2% hits;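 also: 0% = vehicle wells and -100% = peptide control; nearly all actives have a fitted effect of over 45% in size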
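AMA1 (3D7) with his tag at 25 nM final met compounds first, then biotinylated RON2 peptide at 25 nM; detection used donor plus acceptor beads, 10 µg/mL apiece, read by AlphaScreen after 30 min at room temperature.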
RE007 growth inh = less growth of the S. pombe RE007 Vpr strain. S. pombe RE007 Vpr strain, BacTiter-Glo ATP luminescence, 24 h. Potency, µM (top dose mostly 92.2 µM), for inactives: at the top dose activity change, negative = less growth, usual class: inhibitors. 360,000 compounds, 0.21% hits; active = well fitted falling curve with a large enough effect; inconclusive = small, poorly fitted or top-dose-only effect; inactive = no such curve, though single readings can be large or run the other way; also: nearly all actives have a fitted effect of over 50% in size
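Fission yeast RE007 carrying one integrated HIV-1 vpr copy, seeded at OD 0.01 in PMG+AL medium with 23 nL pinned compound. Grown 24 h at 30 degrees; viability read by BacTiter-Glo luminescence after 5 min.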
AmpC inh no detg = inhibitors of E. coli AmpC beta-lactamase without detergent; P00811; AmpC nitrocefin hydrolysis, absorbance 480 nm, 0.0001% Triton; Potency, µM (series often up to 57.1 µM), for inactives: at the highest dose activity change, negative = inhibition, actives largely listed as inhibitors; 330,000 compounds, 0.52% hits; AID 485341;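 also: plate controls were no compound for no effect and no enzyme for full effect; nearly all actives have a fitted effect of over 20% in size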
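20 mM phosphate pH 7.0 + 0.01% (detergent screen) or 0.0001% Triton X-100; 5.3 nM AmpC reagent; cpd preinc 15 min RT; nitrocefin (800 uM stock) to start; A480 q20 s × 4 min; Activity was normalised to no-enzyme and no-compound control wells.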
* hit, by the source's call; ? = inconclusive; . = no result given. The list is not random: actives were taken first. Their share in the collection is about 3.2%. Unless noted, calls follow the shape of the dose curve; as a rule, active = well fitted curve in the direction sought with a large enough effect; inconclusive = small, poorly fitted or top-dose-only effect, or another doubt; inactive = no such curve, though single readings can be large; an effect the other way counts as inactive or inconclusive. Unless noted, % is scaled to controls: 0 for no effect and ±100 for the full control effect; potency is read from the fitted curve at half-maximal effect.

SMILES	AmpC inh detg	Sm TGR inh	AMA1 RON2 block	RE007 growth inh	AmpC inh no detg
Cc1ccc2cc(CN(CCCN3CCOCC3)C(c3nnnn3Cc3ccco3)C(C)C)c(=O)[nH]c2c1C (centres undefined)	.	.	93%	4%	.
O=C(/C=C/c1ccc(O)c(O)c1)OC(Cc1ccc(O)c(O)c1)C(=O)O (centres undefined)	?	35µM*	-9%	3%	-53%
CCOCCCN(Cc1ccco1)C(=O)c1cc2c(=O)[nH]c3ccc(C)cc3c2s1	-7%	40µM*	-2%	-12%	102%
COc1ccc(/C=N/NC(=O)c2ccco2)cc1Cn1nc(C)cc1C	3%	50µM*	14%	3%	-9%
O=C(O)/C=C/C(=O)Nc1ccc(C2(c3ccc(NC(=O)/C=C/C(=O)O)cc3)c3ccccc3-c3ccccc32)cc1	-9%	?	-18%	-13%	13µM*
CCOc1cc(/C=C2/COc3ccccc3C2=O)ccc1OCC(=O)N(C)C	-1%	32µM*	-6%	-8%	197%
CC(=O)Nc1ccc2c(=O)n(-c3ccccc3)sc2c1	.	.	-3%	12%	.
Cc1ccc(N2C(=O)CSC23C(=O)N(CC(=O)Nc2ccccc2F)c2ccccc23)cc1C (centres undefined)	-1%	2%	.	.	.
O=C(N/N=C/C=C/c1ccco1)c1cccnc1	6%	22µM*	-16%	-17%	-31%
CN1C(=O)NC(=O)/C(=C/c2ccc([N+](=O)[O-])s2)C1=O	-2%	8.9µM*	?	?	-44%
CCOC(=O)C1=C(C)NC(=O)NC1c1ccc([N+](=O)[O-])o1 (centres undefined)	0%	40µM*	4%	9%	-3%
CC(=O)OCC1=C(C(=O)O)N2C(=O)C(NC(=O)CCn3nc(C(F)(F)F)c(Br)c3C3CC3)C2SC1 (centres undefined)	1%	22µM*	14%	-12%	-14%
CCCc1nc2ccccc2c(C(=O)OCC(=O)NCc2ccco2)c1CC	-11%	?	-1%	11%	-11%
O=C(Nc1ccccc1)N(Cc1c[nH]c2ccccc12)C1CCCCCC1	-3%	-9%	.	.	.
CCC(c1nnnn1CCc1ccccc1)N(Cc1ccco1)Cc1cc2cccc(C)c2[nH]c1=O (centres undefined)	?	-19%	-8%	-3%	18%
COC(=O)CC1C(=O)NC2CCCCC2N1C(=O)CCl (centres undefined)	1%	6.3µM*	-4%	-2%	3%
O=C(CS(=O)(=O)c1ccc(Cl)cc1)Nc1nc2ccc(Br)cc2s1	3%	0%	.	.	.
Cc1occc1-c1nnc(SCC(=O)N2CCCc3ccccc32)n1Cc1ccco1	8%	40µM*	-13%	8%	-6%
O=C1CC(N2CCN(c3ccccc3)CC2)C(=O)N1c1cccc(Cl)c1 (centres undefined)	-13%	?	-5%	-78%	41%
Cc1cc(NC(=S)NC(=O)c2ccco2)c2ccccc2n1	-5%	?	36%	-20%	-32%
Nc1sccc1C(=O)NC1CC1	.	.	28%	1%	.
CN1c2ccccc2-c2nc(SCC(=O)Nc3ccccc3C(F)(F)F)ncc2S1(=O)=O	3%	8%	.	.	.
CCCC1OC2CC3C4CCC5=CC(=O)C=CC5(C)C4C(O)CC3(C)C2(C(=O)O)O1 (centres undefined)	2%	89µM*	-2%	-1%	-5%
CCN(CC)Cc1ccc(NC(=O)c2sc3cc(Cl)ccc3c2Cl)cc1	1%	9%	-22%	28µM*	3%
CNC(=S)Nc1ccc(OC)c(OC)c1	4%	-14%	24%	1%	-15%
SMILES	AmpC inh detg	Sm TGR inh	AMA1 RON2 block	RE007 growth inh	AmpC inh no detg
O=S(=O)(NN1CCOCC1)c1ccc(Br)cc1	4%	-31%	3%	-2%	-15%
Cc1cccc(CN2CCc3c([nH]c4ccccc34)C2C(C)(C)C)n1 (centres undefined)	-9%	16µM*	-11%	3%	-11%
COc1ccc(N2C(=O)CC(N3CCN(c4ccccc4)CC3)C2=O)cc1 (centres undefined)	?	-27%	-2%	-7%	40%
CCOC(=O)c1cc(-c2ccc(C)cc2)n(CCC(=O)NCCc2ccc(C)cc2)c1C	16%	5%	.	.	.
COc1ccc2c3c(cccc13)C(=O)N(O)C2=O	3%	6%	-1%	.	-12%
COc1cc(OC)c2ccc(=O)oc2c1C(CCN1CCN(c2ccccc2)CC1)c1ccc(N(C)C)cc1 (centres undefined)	-3%	-24%	25µM*	3%	75%
COc1ccc(NC(=S)Nc2cccc(Cl)c2Cl)cc1OC	-11%	28µM*	17%	-4%	-18%
O=C(N/N=C/C=C\c1ccco1)c1ccccn1	3%	10µM*	?	2%	-19%
O=C(CSCc1ccccc1)N1CCN(C(=O)c2ccco2)CC1	-2%	45µM*	2%	10%	-13%
CC(C)=CCC1=C(OCC(=O)O)C(=O)c2ccccc2C1=O	8%	10µM*	-2%	?	-35%
O=C(Nc1ccc(S(=O)(=O)Nc2ccccc2)cc1)N1CCCC1	-1%	3%	.	.	.
CCCN(C(=O)Cn1cnc2onc(-c3ccc(F)cc3)c2c1=O)c1cccc(Cl)c1	-6%	-2%	.	.	.
O=c1[nH]c(=O)n(CCC2=CCCCC2)c(O)c1C=NCCN1CCNCC1	?	10µM*	41%	1%	77%
CNC(=S)N/N=C(\C)c1ccc(C(C)(C)C)cc1	3%	3%	25%	0%	-17%
Cc1cc(C)c(NC(=O)Cn2c(=O)n(-c3cccc(C(F)(F)F)c3)c(=O)c3c(C)c(C)sc32)c(C)c1	24%	2%	.	.	.
CCc1ccc(OCc2nc(-c3ccc(OC)c(OC)c3)no2)c(Br)c1	15%	7%	.	.	.
CCOC(=O)C1CCN(/C=C2/C(=O)NC(=O)N(c3cccc(C)c3C)C2=O)CC1	-13%	8.9µM*	-2%	-2%	-29%
O=C(Nc1ccc(F)cc1)C(c1ccncc1)N1CCN(c2cccc(C(F)(F)F)n2)CC1 (centres undefined)	.	.	0%	5%	.
COc1ccc2c(c1)c(=O)c(C(=O)c1ccc(C)cc1)cn2CC(=O)Nc1ccc(F)cc1	?	-3%	0%	22%	18µM*
O=C(c1ccc(CS(=O)c2ccccc2Cl)o1)N1CCN(C2CCCCC2)CC1 (centres undefined)	.	.	1%	-18%	.
